Screening data (PubChem BioAssay)
Only some compounds are listed: those with a hit (about 6.5% of all), similar ones and a draw of the others.
Abs 340nm: compound light absorbance at 340 nm, profiling panel, artefact control, biochemical, MLSMR library, data from PS, PMK, MK assays; compound absorbance at 340 nm, fold over control; fold change at 10 µM; 65,000 tested, under 10 active; AID 708, 2007;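 active = at 10 µM dose, initial 340 nm absorbance at least 2 fold that of control wells; inactive = change under 2 fold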;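 also: initial absorbance extrapolated from kinetic A340 decline of NADH oxidation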
DPM-DC inhibit: S. pneumoniae DPM-DC inhibitors, primary screen, biochemical, PK/LDH-coupled NADH fluorescence; diphosphomevalonate decarboxylase (Streptococcus pneumoniae D39); purified DPM-DC; calls only at 10 µM; 0.49% of 65,000 active;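 active = the 320 compounds with the highest percent inhibition in the single-dose primary screen, excluding strongly autofluorescent ones, cut at about 32% in these data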;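 also: kinetic rate of NADH fluorescence loss reporting ADP formed by the decarboxylase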
Fluor 339 460: intrinsic fluorescence of library compounds, ex339/em460 – biochemical, MLSMR library, data from DPM-DC assay, artefact control, profiling panel. fluorescence fold increase at 10 µM. 5.5% of 65,000 active. AID 709, 2007. compound autofluorescence, ex339/em460 nm, NADH buffer; active compounds read high; 1 = no-compound wells, NADH background;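 active = at 10 µM, mean starting fluorescence two-fold or more over control wells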;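 also: signal is the first read of a kinetic run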
MK inhibit: S. pneumoniae MK inhibitors, primary screen, biochemical, PK/LDH-coupled NADH absorbance | mevalonate kinase [Streptococcus pneumoniae D39] | purified MK, PK/LDH-coupled NADH absorbance 340 nm | inhibition, % at 10 µM | 0.48% of 65,000 active;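 active = ranked among the strongest by inhibition in the single 10 µM screen, a fixed top-ranked set picked for dose follow-up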
PMK inhibit: S. pneumoniae PMK inhibitors, primary screen, biochemical, mevalonate pathway, pilot trial included. phosphomevalonate kinase (Streptococcus pneumoniae D39). purified PMK, PK/LDH-coupled NADH absorbance 340 nm. inhibition, % at 10 µM. 0.49% of 65,000 active. AID 539, 2006;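 active = top-ranked compounds by inhibition in the single 10 µM screen, taking a fixed number of the strongest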;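 also: 0% = full reaction with DMSO carrier and 100% = background rate without enzyme reaction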
NADH enzymes: inhibitors of PK/LDH coupling enzymes, profiling panel, artefact control, biochemical, MLSMR library | coupled PK/LDH NADH assays, four targets | IC50, µM (series often up to 10 µM), without a hit: at the highest dose inhibition | 0.02% of 65,000 active;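 active = single-dose screening hits from any of four coupled enzyme assays that gave an IC50 when retested across doses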;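 also: the DPM-DC format reads NADH fluorescence rather than 340 nm absorbance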
An asterisk follows results filed as active; i = inactive; nt = no result given; + = active, no number.

SMILES	Abs 340nm	DPM-DC inhibit	Fluor 339 460	MK inhibit	PMK inhibit	NADH enzymes
CCc1ccc2[nH]c(=O)c(CN(CCN(C)C)C(=O)Nc3ccccc3)cc2c1	1.1	i	1.3	9	7	5%
CC1(C)Cc2c(sc3nc(SCC(=O)O)[nH]c(=O)c23)CO1	1.1	i	1.2	13	0	6%
COc1ccc(C2C(C#N)=C(C)NC3=C2C(=O)CC(C)(C)C3)c(OC)c1 (stereo not drawn)	1	nt	1.9	3	10	4%
CCCc1nc(NCc2ccco2)c(C#N)c2c1COC(C)(C)C2	1	i	1.9	8	0	5%
CC(C)C(c1nnnn1CCc1ccccc1)N1CCOCC1 (stereo not drawn)	1	i	1.1	0	0	0%
CCOc1cc(CNc2ccc3[nH]c(=O)[nH]c3c2)ccc1OCC(=O)NC(C)(C)C	1.1	nt	3.8*	10	3	7%
COC(=O)c1ccc(OCC(=O)Nc2nn(-c3ccccc3)nc2C(N)=O)cc1	1	i	2.2*	14	12	15%
Cc1cccn2c(=O)c3cc(C(=O)NC(C)c4ccccc4)c(=N)n(CCCn4ccnc4)c3nc12 (stereo not drawn)	1.1	nt	3.8*	0	6	3%
CCOC(=O)C1=C(C)N(c2ccccc2)C(=O)C1CC(=O)O (stereo not drawn)	1	i	1.1	5	14	6%
Cc1cc(N2CCOCC2)n2nc(C)c(-c3ccccc3)c2n1	1.1	i	1.1	9	17	9%
Cc1ccc(-c2ccc(=O)n(CCC(=O)NCCN3CCCCC3C)n2)cc1 (stereo not drawn)	0.99	i	1.2	7	13	2%
N#Cc1nc(-c2ccccc2F)oc1NCCN1CCOCC1	1.1	nt	2.1*	5	20	13%
CCOC(=O)N1CCC(N2C(=O)c3ccccc3C2Nc2cc(C(=O)OC)cc(C(=O)OC)c2)CC1 (stereo not drawn)	1.1	nt	2.1*	0	0	0%
COc1ccc(C(=O)Nc2nccs2)cc1OC	1.1	i	1.1	3	10	4%
CCOC(=O)N1CCN(CC(=O)Nc2c(C(=O)OC)[nH]c3ccccc23)CC1	1	i	1.6	13	5	9%
CCCCn1c2c(c3ccccc31)CCc1nonc1-2	1	i	1.3	6	7	4%
O=C(c1ccc(CS(=O)(=O)Cc2ccc(Cl)cc2)o1)N1CCCC1	0.99	i	1	2	26*	9%
Cc1nn(-c2ccccc2)c2[nH]c(=O)c(CNc3ccc(N4CCOCC4)cc3)cc12	0.99	i	1.1	4	11	5%
CN1CCN(C(c2ccc(F)cc2)c2nnnn2Cc2cccs2)CC1 (stereo not drawn)	0.99	i	1.1	15	12	9%
CCn1nc(NC(=O)c2cccnc2)c2cc3ccccc3nc21	0.99	i	1.2	0	0	3%
COc1ccc(CCn2c(=N)c(C(=O)NCc3ccco3)cc3c(=O)n4ccccc4nc32)cc1OC	1	i	1.1	3	6	3%
Cc1c(Cl)cccc1NC(=O)c1cc(C2CC2)on1	1.1	i	1	10	12	10%
Nc1c(C(=O)NCCN2CCOCC2)c2nc3ccccc3nc2n1-c1ccc2c(c1)OCO2	1	+	1.6	14	8	10%
COC(=O)c1ccc(-c2nc3ccc(C)cc3o2)cc1	1.1	nt	3.8*	10	17	14%
CCOCCCn1c(=S)[nH]c2cc(C(=O)N3CCOCC3)ccc2c1=O	1	i	1	10	11	7%
SMILES	Abs 340nm	DPM-DC inhibit	Fluor 339 460	MK inhibit	PMK inhibit	NADH enzymes
CCc1cc2c(=O)c(-c3nc4ccccc4n3C)c(C)oc2c(CN2CCN(CCO)CC2)c1O	1.2	nt	2.2*	6	0	3%
COc1ccc(C2C3=C(CC(C)(C)CC3=O)Nc3c2c(=O)[nH]c(=O)n3Cc2ccccc2)cc1 (stereo not drawn)	1.1	i	1.4	6	12	6%
Cc1cc(=O)oc2c(CN3CCCCC3)c(O)c(Cl)cc12	1.1	nt	2.4*	12	0	6%
O=C(NCC1CCCO1)c1ccc2c(=O)n(CCc3ccccc3)c(=O)[nH]c2c1 (stereo not drawn)	1.1	i	1.4	4	20	9%
CCOC(=O)N1CCN(C(=O)Nc2ccc3nc(C)c(C)nc3c2)CC1	1.1	nt	2.2*	8	5	7%
COc1ccc(C(=O)N2CCCC(c3nc(-c4ccc(OC)c(OC)c4)no3)C2)c(OC)c1 (stereo not drawn)	0.99	i	1.1	0	14	5%
O=C(COC(=O)c1cc(-c2ccco2)nc2ccccc12)NCc1ccc2c(c1)OCO2	1	nt	2.1*	9	0	2%
COCCN1C=C(C(=O)OC)C(c2cc3c(cc2Br)OCO3)C(C(=O)OC)=C1	1	i	1.5	2	0	4%
O=C(CSc1nc2ccccc2[nH]1)Nc1ccccc1N1CCOCC1	1.1	i	1.1	4	1	2%
Cc1cc(NCCN2CCOCC2)n2ncc(-c3ccc(Cl)cc3)c2n1	1	nt	3.3*	14	5	10%
CC(=O)Nc1ccc(-c2nc3c(C)cccc3[nH]2)cc1	1.1	i	2.1*	4	8	10%
COc1ccc(C(O)Cn2c(=N)n(CCCN(C)C)c3ccccc32)cc1 (stereo not drawn)	1	+	0.99	0	8	8%
CCc1nn2cc(-c3ccccc3)nc2s1	1	i	1.1	10	5	7%
CC1=C(C(=O)OCCOC(C)C)C(c2cccnc2)C2=C(CCCC2=O)N1 (stereo not drawn)	1.1	nt	2.2*	2	1	2%
COc1ccc(C)cc1NC(=O)c1cnc2scc(C)n2c1=O	1.1	nt	2.1*	0	9	5%
COc1ccccc1N1CCN(c2nc(N)c(C#N)c(CC#N)c2C#N)CC1	1.1	i	1.1	7	4	7%
O=c1oc2ccccc2cc1-c1nnc(-c2cccc(Br)c2)o1	1.1	nt	3.9*	4	0	2%
O=c1oc2c3c4c(cc2c(C(F)(F)F)c1CCN1CCOCC1)CCCN4CCC3	1	i	1.1	0	4	4%
CC(C)=CCC/C(C)=C/CN(CC(C)O)CC(C)O (stereo not drawn)	1.1	i	1.1	40*	0	15%
Cc1cccn2c(=O)c3cc(C#N)c(=NC(=O)c4ccccc4)n(Cc4ccco4)c3nc12	1.1	nt	2.3*	3	11	7%
COC(=O)c1cc(=O)nc2sc(-c3cccs3)nn12	1.1	nt	2.7*	0	10	3%
C=CCn1c(CCC(=O)O)ccc1-c1ccccc1	1	i	1.3	14	8	13%
Cc1cc2c(cc1C)NC(c1c(C)n(C)n(-c3ccccc3)c1=O)C1=C(CC(C)(C)CC1=O)N2 (stereo not drawn)	1.1	i	2.6*	7	3	6%
C=CCNC(=O)C(C#N)c1nc2ccccc2nc1N1CCCCCC1 (stereo not drawn)	1	nt	2.3*	0	0	0%
